The record followed here is PubChem BioAssay (EPA / NIEHS).

Values joined by “and” are separate entries in the source; they are usually repeats but may differ in a detail not shown here. Identical values can stand only once. Active and inactive are the calls of the source. Rule for the calls: active = hit-call score of the fitted dose curve at least 0.9, where 1 is the maximum; inactive = score below 0.9.

A word on the AC50: it is the concentration at which the activity in the assay is half-maximal.

Read-out in this assay: Human Leukocyte Antigen - DR isotype (HLADR), HLA-DRA (gene 3122)
As to the kind of experiment: BSK_BE3C_HLADR: BioMAP Diversity Plus: BE3C Assay for Human Leukocyte Antigen - DR isotype (HLADR) Biomarker Activity (AID 2283032). The following applies: primary human bronchial epithelial cells; actives raise or lower the signal. How it is done: BSK_BE3C is a cell-based, multiplexed-readout assay that uses bronchial epithelial cell, a human lung primary cell, with measurements taken at 24 hours after chemical dosing in a 96-well plate.BSK_BE3C_HLADR is an assay component measured in the BSK_BE3C assay. It measures HLA-DR antibody related to regulation of gene expression using ELISA technology.Data from the assay component BSK_BE3C_HLADR was analyzed into 1 assay endpoint. This assay endpoint, BSK_BE3C_HLADR, was analyzed with bidirectional fitting relative to DMSO as the negative control and baseline of activity. Using a type of binding reporter, gain or loss-of-signal activity can be used to understand changes in the signaling as they relate to the gene HLA-DRA. Furthermore, this assay endpoint can be referred to as a primary readout, because this assay has produced multiple assay endpoints where this one serves a signaling function. To generalize the intended target to other relatable targets, this assay endpoint is annotated to the cell adhesion molecules intended target family, where the subfamily is MHC Class II.
The levels of cell surface (or secreted, indicated by the prefix "s") biomarker endpoints were measured by ELISA. Overt cytotoxicity to cells in confluent adherent cultures (all systems other than the BT system) was assessed by measuring total protein levels using sulforhodamine B (SRB) staining in parallel cultures at the time of biomarker measurements, indicated as SRB endpoints. For proliferation assays for adherent cell types, individual cell types are cultured at sub-confluence and relative cell numbers quantified by SRB staining at time points optimized for each system (48 h: 3C and CASM3C systems; 72 h: BT and HDF3CGF systems; 96 h: SAg system). SRB was performed by staining cells with 0.1% SRB after fixation with 10% TCA and reading wells at 560 nm.Viability and proliferation of PBMC (T cells) was quantified by Alamar Blue reduction for the SAg and BT systems. For PBMC viability (referred to as PBMC Cytotoxicity within the assay endpoint names), cells were plated (75,000/well in a 96-well plate) and then chemical samples added for 1 h before addition of activators, SEB and TSST-1 (20 ng/mL final concentration each). Cells were incubated for 90 h. Then, Alamar Blue (20 uL/well) (Invitrogen, Cat DAL1100) was added for 6 h, and the plates were read with a fluorescence microplate reader at 546/580 nm (excitation/emission). For PBMC proliferation, cells were plated and activated as above but incubated for only 16 h prior to addition of Alamar Blue. Plates were read after 6 h.
Regarding `CCC[CH2][Sn]([Cl])([CH2]CCC)[CH2]CCC`, the AC50 is 0.215 µM (active). Turning to `CC(C)(C)OOC(=O)c1ccccc1`, the result was inactive. On the same count and under the same terms, under `CN(C)C(=O)Nc1ccc(Cl)cc1` stands “inactive”. With `CC(C)(OOC(C)(C)c1ccccc1)c1ccccc1`, the AC50 is 27.7 µM (active).

As for `CCCCCCCCCCCCCN1CC(C)OC(C)C1` (stereo not given), the result was inactive. For the compound `O=[N+]([O-])c1ccc(Oc2ccc(Cl)cc2Cl)cc1`, the AC50 is 20 µM (active). On to `Nc1ccc(Cc2ccc(N)cc2)cc1`, for which the result was inactive. Turning to `CCCCCCCCOC(=O)c1ccc(C(=O)OCCCCCCCC)c(C(=O)OCCCCCCCC)c1`, the result was inactive.

As for `ClC1=C(Cl)C2(Cl)C3C(Cl)C=CC3C1(Cl)C2(Cl)Cl` (stereo not given), the AC50 was 26.2 µM (active). Take `Cc1cccc(N)c1N`: the outcome was inactive. On to `Cc1ccc(N)c(N)c1`, for which the outcome was inactive.

In the case of `CCOC(=O)[C@]1(c2ccccc2)Oc2ccccc2[C@@H]1N`, the AC50 was 20 µM (active). On the same count and under the same terms, to `O=C(N[C@H](c1ccccc1)[C@@H]1CN2CCC1CC2)c1c(Cl)ccc(C(F)(F)F)c1Cl` belongs 39.7 µM (active).

Turning to `O=P(OCCCl)(OCCCl)OCCCl`, the result was inactive. `CNC(=O)Oc1cccc2c1OC(C)(C)C2`: the result was inactive. Same read-out and setting: to `CN(C)c1ccccc1` belongs “inactive”.

For `CCNS(=O)(=O)C(F)(F)C(F)(F)C(F)(F)C(F)(F)C(F)(F)C(F)(F)C(F)(F)C(F)(F)F`, the half-maximal activity concentration (AC50) is 5.32 µM (active) and 36.7 µM (active) and 30 µM (active). With `O=[N+]([O-])C(Br)(CO)CO`, the result was inactive. Still for that read-out and setting: under `CC(C)(C)C(O)(CCc1ccc(Cl)cc1)Cn1cncn1` (stereo not given) stands “inactive”. As to `CCCCCCCCn1sccc1=O`, the AC50 is 7.16 µM (active). Consider `CN(C)c1ccc(C(=O)c2ccc(N(C)C)cc2)cc1`, for which the outcome was inactive. With `CC(O)CCO` (stereo not given), the outcome was inactive. On the same count and under the same terms, to `Cc1cc(N=Nc2ccccc2C)ccc1N` belongs “inactive”; to `O=C(Oc1ccc(Br)cc1)N1CCN2CCC1CC2`, “inactive”; to `Oc1ccccc1Cl`, “inactive”. Regarding `Nc1cc(Cl)cc(C(=O)O)c1Cl`, the outcome was inactive. Turning to `Oc1ccc2ccc3cccc4ccc1c2c34`, the AC50 was 34.6 µM (active).

Consider `ClCCOCCCl`, for which the result was inactive. The same measure, in the same setting: to `COC(=O)Nc1nc2ccccc2[nH]1` belongs “inactive”.

In the case of `CCN(CC)N=O`, the result was inactive.

With `Clc1ccc(Cl)c(Cl)c1`, the result was inactive. `Clc1ccc(C(c2ccc(Cl)cc2)C(Cl)(Cl)Cl)cc1`: the result was inactive. The same measure, in the same setting: under `Cc1ccc(N)cc1` stands “inactive”.

In the case of `OCCCBr`, the outcome was inactive. Still for that read-out and setting: under `CCN(CC)CCO` stands “inactive”. Still for that read-out and setting: under `CC(C)N(Cc1ccccc1)C(=O)C(C)(C)C` stands “inactive”; under `OCCOCCO`, “inactive”. Same read-out and setting: to `Nc1ccc(Cl)cc1N` belongs “inactive”; to `c1ccc(C2CO2)cc1` (stereo not given), “inactive”; to `Brc1ccc(Oc2ccccc2)cc1`, “inactive”.
